NCF1 inh – blocks human p47phox regulatory protein of NADPH oxidases | P14598 | p47phox/p22phox peptide binding, fluorescence polarization, 2 h | inhibition, % at 24.7 µM | hit rate 0.53% among 220,000 | AID 1274;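 active = inhibition above about 30%, limit read from the data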;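 note: 0% = p47phox with labelled peptide and 100% = labelled peptide alone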
Target sequence (P14598 whole entry, looked up): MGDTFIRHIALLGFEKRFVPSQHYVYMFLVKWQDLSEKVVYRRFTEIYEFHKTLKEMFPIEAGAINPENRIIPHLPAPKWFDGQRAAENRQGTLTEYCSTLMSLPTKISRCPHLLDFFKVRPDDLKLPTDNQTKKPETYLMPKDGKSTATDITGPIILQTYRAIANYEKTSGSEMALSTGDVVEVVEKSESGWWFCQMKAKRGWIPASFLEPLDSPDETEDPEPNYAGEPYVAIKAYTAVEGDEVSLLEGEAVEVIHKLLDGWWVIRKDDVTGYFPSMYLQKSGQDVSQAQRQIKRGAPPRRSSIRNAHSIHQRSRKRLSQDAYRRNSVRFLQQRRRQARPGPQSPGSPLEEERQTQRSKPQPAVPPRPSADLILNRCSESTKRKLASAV
Arbovirus anti – blocks arbovirus infection | arbovirus infection cell-based antiviral screen | inhibition, % at 10 µM | hit rate 0.37% among 200,000; in the data active = inhibition above about 30%
Autophagy HCS – modulators of autophagy; MEF GFP-LC3 puncta imaging; test concentration mostly 10 µM; calls only at 10 µM (by protocol); hit rate 0.98% among 190,000; AID 463193;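 active = percentage of spot-positive cells more than 3 SD above its plate mean, without a fluorescence outlier flag or 80% toxicity; inconclusive = no clear call, values can overlap the other calls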;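 note: spot-positive cell cutoff set from DMSO-treated cells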
Redox H2O2 prof – compounds producing H2O2 with reducing agent – biochemical, NIH compound library profiling, artefact control for MLSCN library redox annotation, primary screen; AID 878; DTT-dependent redox cycling H2O2, phenol red/HRP absorbance; 100% = 100 µM peroxide control, 0% = buffer; hit rate 0.03% among 200,000; activation, % at 10 µM;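 active = activation of at least 50% relative to the plate's high and low controls in the primary single-dose screen; inactive = activation below 50%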;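 note: compound incubated with DTT at 0.8 mM final as the reducing agent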
Efa HMGR inh – inhibitors of class II HMG-CoA reductase from Enterococcus faecalis | purified E. faecalis HMGR, NADPH absorbance 340 nm kinetic | inhibition, % at 10 µM | hit rate 0.41% among 190,000;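 active = inhibition above a set limit, the median over all tested compounds plus 3 SD, cut at about 9.5% in these data; inconclusive = no clear call, values can overlap the other calls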;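 note: enzyme runs in reverse so mevalonate oxidation gives rising NADPH absorbance; 0% = complete reaction with DMSO and 100% = background rate lacking mevalonate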
Ins promoter up – MIN6 insulin promoter up-regulation; MIN6 insulin promoter-GFP reporter, high-content imaging; hits give high values; z-score at 5 µM; hit rate 0.3% among 190,000; AID 1625;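 active = z-score above 3 at 5 µM with at least 500 cells counted in the well; inconclusive = wells under 500 cells, flagged as cytotoxic or low count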
* = called active by the depositor; i = inactive; ? = inconclusive; · = no result given; + = active, no number; ! = not confirmed by another sample. Shown are actives, neighbours in structure and some others; about 2.2% of the full set was active somewhere.

SMILES | NCF1 inh | Arbovirus anti | Autophagy HCS | Redox H2O2 prof | Efa HMGR inh | Ins promoter up
O=C(c1ccc(Cl)c(S(=O)(=O)N2CCCCCC2)c1)N1CCN(c2ccccc2O)CC1 | -0.4 | 5.7 | i | -0.6 | -7.2 | -0.62
CCOC(=O)C1(C)NC(c2ccccc2F)C2C(=O)N(CC)C(=O)C21 (centres undefined) | -3.6 | 0.5 | i | -0.7 | -0.1 | -0.8
O=C(c1cc(-c2cccnc2)nc2ccc(Br)cc12)N1CCN(c2ncccn2)CC1 | -1.2 | 21.6 | i | -2.4 | -0.7 | 1.63
N#CC(C(=O)NC1CCCCC1)=C1CCCCCC1 | -0.3 | 2.8 | i | -0.1 | -1.1 | 0.06
N#Cc1c(NC(=S)NC(=O)c2ccccc2)sc2c1CCN(CCc1ccccc1)C2 | -33.7 | 6.9 | + | 0.0 | -2.6 | ·
CCOC(=O)/C(=N\Nc1ccc(OC)cc1)c1csc(Nc2ccccc2)n1 | -8.7 | -5.4 | i | -0.5 | -1.1 | ·
Cc1noc(C)c1C(=O)N1CCCc2ccccc21 | 53.0* | 2.1 | i | 0.8 | -0.2 | -0.14
COc1ccc(S(=O)(=O)N2CC=C(C(=O)Nc3ccc(NC(C)=O)cc3)CC2)cc1 | -4.3 | 16.5 | i | -0.1 | 21.7* | -1.47
COc1ccccc1C(=O)N1c2ccccc2Sc2ccccc21 | -31.0 | 25.2 | i | 0.1 | 0.9 | -0.28
Cc1ccc2nc3cc([N+](=O)[O-])cc([N+](=O)[O-])c3cc2c1 | -10.5 | -24.9 | + | -1.4 | -2.8 | ·
CNC(=O)C1CC(=O)N/C(=N/N=C(\C)c2cccs2)S1 (centres undefined) | -20.4 | 1.9 | i | 1.9 | -1.2 | 3.72*
CCN1CCN(CCNC(=O)c2ccc3c(c2)N(Cc2ccc(F)cc2)C(=O)/C(=C/c2ccccc2)S3)CC1 | 62.4* | -30.0 | i | -1.3 | -4.1 | -1.4
Cc1cccc(OCCn2c(NC(=O)c3ccco3)nc3ccccc32)c1 | -11.3 | -16.9 | + | 0.9 | 0.1 | -1.06
CCCCc1ccc(S(=O)(=O)N2CCN(C(=O)c3ccco3)CC2)cc1 | -8.1 | 19.4 | i | 0.0 | 0.3 | 0.37
CCN(CC)S(=O)(=O)c1ccc(N/N=C(\C)c2ccc3c(c2)OCO3)c([N+](=O)[O-])c1 | -21.1 | -3.8 | i | -0.6 | -2.2 | -0.31
CN(C)c1ccc(/C=C(\C#N)C(=O)c2ccccc2)cc1 | 51.7* | · | · | · | · | -0.17
CCN(CC)CCCn1c(=S)[nH]c2ncccc2c1=O | -11.4 | -1.5 | i | 0.1 | -3.4 | 0.8
CCn1cc(C=C2C(=O)c3ccccc3C2=O)c2ccccc21 | 75.1* | -12.5 | i | 0.3 | -3.2 | 0.48
COc1ccc(C(=O)Nc2cccc(-c3cc4ccccc4oc3=O)c2)cc1[N+](=O)[O-] | 31.7* | -5.9 | i | 0.4 | -3.3 | 0.96
CCCSc1nc2c(c(=O)[nH]c(=O)n2C)n1Cc1ccc(C)cc1 | 33.3* | -15.3 | i | 2.6 | 0.0 | -2.08
Cc1ccc(-c2nc3cccnc3s2)cc1NC(=O)C1c2ccccc2Oc2ccccc21 | 33.3* | -9.1 | i | 1.0 | -0.3 | 0.37
Cc1ccccc1-c1nc(CS(=O)(=O)CC(=O)NCCN2CCOCC2)c(C)o1 | 68.8* | -1.0 | i | -0.5 | 1.0 | -1.41
COC(=O)C1=C(C)N(Cc2ccco2)C(=O)N[C@@H]1c1ccccc1 | -6.1 | -2.6 | i | 0.9 | 10.9* | -0.14
O=C(c1ccco1)N1CCN(Cc2cn[nH]c2-c2ccc(F)cc2F)CC1 | 0.7 | -6.7 | i | -0.8 | -0.3 | 0.17
COc1cc2c(cc1OC)-c1nncn1C(C)(C)C2 | -16.7 | 3.0 | i | 1.7 | 1.1 | 3.76*
SMILES | NCF1 inh | Arbovirus anti | Autophagy HCS | Redox H2O2 prof | Efa HMGR inh | Ins promoter up
N#Cc1c(-c2ccccc2)nc(SCC(=O)Nc2nnc(C(F)(F)F)s2)[nH]c1=O | -3.5 | 73.1* | i | 0.1 | 13.0* | -0.29
CN1C(=O)C(O)(CC(=O)c2cccs2)c2ccccc21 (centres undefined) | -8.0 | -6.4 | i | -0.5 | -2.0 | 0.18
COC(=O)c1c(NC(=O)COC(=O)Cn2cnc3ccccc32)sc2c1CCCC2 | -13.8 | -6.0 | i | -0.2 | -11.8 | 1.1
CSc1nc(-c2ccco2)nn1C(=O)Cc1ccccc1 | -2.3 | -0.5 | + | -2.0 | 0.4 | 0.26
Cc1nn2c(C(F)(F)F)cc(-c3ccc(Cl)cc3)nc2c1C(=O)N1CCOCC1 | -3.3 | 0.5 | i | -0.4 | 17.2* | -0.16
N=c1n(Cc2ccc(Cl)cc2)c2ccccc2n1CC(O)COc1ccccc1 (centres undefined) | 0.6 | -34.8 | i | -0.7 | -7.1 | -1.38
COc1ccc(OCC(=O)Nc2cccc(NC(=O)c3ccco3)c2)cc1 | -0.3 | -8.1 | i | -1.1 | 2.3 | 0.52
CCN(CC)S(=O)(=O)c1ccc2oc(C(=O)NCc3ccc(C)cc3)c(C)c2c1 | -13.7 | -11.1 | i | 0.1 | -4.6 | -1.87
CCOC(=O)c1c(-c2ccc(C)o2)csc1NC(=S)NC(=O)c1cccs1 | -6.6 | 7.8 | i | 0.1 | -1.4 | -0.97
Cc1cc2occ(CC(=O)NC3=NCCS3)c2cc1C(C)C | -3.2 | 3.8 | + | 0.0 | -3.4 | ·
COc1ccc(-c2csc(Nc3ccc(C)cn3)n2)cc1OC | -13.2 | 52.6* | i | -1.6 | -2.1 | -0.58
CCN(CC)S(=O)(=O)c1ccc(C(=O)Nc2cc3oc4ccccc4c3cc2OC)cc1 | -15.8 | -8.3 | + | 2.1 | 2.3 | -0.61
CCC(=O)OC1=C2C(=Nc3c(c(=O)n(C)c(=O)n3C)C2c2ccccc2)c2ccccc21 (centres undefined) | · | · | i | 1.9 | · | ·
N#CC(c1ccccc1)(c1ncc(C(F)(F)F)cc1Cl)N1CCOCC1 (centres undefined) | 41.7* | 5.2 | i | 1.8 | 2.4 | ·
C/C(=N\Nc1ccc(S(N)(=O)=O)cc1[N+](=O)[O-])c1ccc2c(c1)OCO2 | 37.5* | 1.2 | i | 0.1 | -1.5 | ·
Cc1cccc(OCCn2c(S(=O)(=O)O)nc3ccccc32)c1 | -5.4 | 10.2 | i | -3.7 | -8.2 | 1.69
Cc1nc(-n2[nH]c3c(c2=O)CCCC3)[nH]c(=O)c1Cc1ccccc1 | -29.3 | -37.7 | + | 1.5 | 2.6 | ·
CCCS(=O)(=O)N1CCN(CCN2C(=O)c3cccc4cccc(c34)C2=O)CC1 | 3.0 | 1.4 | i | -0.2 | -2.4 | -1.62
COc1ccc(C(NC(C)=O)c2cc(Cl)c3cccnc3c2O)cc1OC (centres undefined) | -13.4 | -22.2 | i | -0.9 | -4.3 | -0.38
Cc1cccc(/C=C2/SC(=O)N(Cc3ccccc3Cl)C2=O)n1 | -14.3 | 4.2 | i | -0.8 | -3.4 | -0.86
Cc1ccsc1/C=C1/NC(=O)N(Cc2ccc(F)cc2)C1=O | -7.3 | 2.6 | i | -2.5 | 15.0* | -0.37
CC1CCN(CCCNC(=O)c2ccc(CSCc3cccc(Cl)c3)o2)CC1 | -7.9 | -7.5 | + | 0.1 | -5.3 | -0.74
CCOC(=O)C1=C(c2ccccc2)NC(SCC(=O)Nc2ccc(C)cc2)=C(C#N)C1c1ccco1 (centres undefined) | -7.1 | -16.1 | i | 0.8 | -0.4 | -1.42
Cc1cc2ccccc2c(=O)n1CC(=O)NCCC1=CCCCC1 | 4.1 | 1.2 | i | -1.1 | 0.1 | 2.11
